Data published in the supplement of paper PMC6555819.

Key:
Test in all cases: PBM binding z-score (relative to random genomic background probes); higher = stronger binding; sequences stand for … in GC…GCGATTGACAGCGTAGAATGAAGG
[1] = test system: FXR:RXRa (NR concentration 270 nM, RXRa partner concentration 90 nM)
Outline: (§1)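 Probes were double-stranded and carried 34-nt variable regions with direct-repeat seeds, single-nucleotide variants, half-site ablations and random human genomic background sequences, printed on custom Agilent 4×180K protein-binding microarrays. Arrays were incubated 1 h with ligand-free nuclear receptor dimers in PBS pH 7.4, 2% milk, 0.02% Triton X-100, 1 mM DTT, 0.2 mg/mL BSA and 0.4 mg/ml salmon testes DNA. Antibodies against each partner (one per run) detected binding, and scanned fluorescence was regression-normalized. Binding z-scores use the random background probes as reference.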

[2] = test system: LXRa:RXRa (NR concentration 270 nM, RXRa partner concentration 90 nM)
Outline: as §1

[3] = test system: LXRa homodimer (NR concentration 270 nM)
Outline: as §1

[4] = test system: LXRb:RXRa (NR concentration 270 nM, RXRa partner concentration 90 nM)
Outline: as §1

[5] = test system: LXRb homodimer (NR concentration 270 nM)
Outline: as §1

[6] = test system: PPARa:RXRa (NR concentration 270 nM, RXRa partner concentration 90 nM)
Outline: as §1

[7] = test system: PPARg:RXRa (NR concentration 180 nM, RXRa partner concentration 90 nM)
Outline: as §1

[8] = test system: PPARg:RXRa 270nM:90nM, anti-RXR (NR concentration 270 nM, RXRa partner concentration 90 nM)
Outline: as §1

[9] = test system: PPARg:RXRa 30nM:10nM, anti-RXR (NR concentration 30 nM, RXRa partner concentration 10 nM)
Outline: as §1

[10] = test system: PPARg:RXRa 90nM:30nM, anti-RXR (NR concentration 90 nM, RXRa partner concentration 30 nM)
Outline: as §1

[11] = test system: PPARg:RXRa DBDmut IVT, anti-RXR (DBD mutation: RXRa K156A/R161A, NR concentration 270 nM, RXRa partner concentration 90 nM)
Outline: as §1

[12] = test system: PPARg:RXRa IVT, anti-PPARg (NR concentration 270 nM, RXRa partner concentration 90 nM)
Outline: as §1

[13] = test system: PPARg DBDmut:RXRa IVT, anti-PPARg (DBD mutation: PPARg1 K132A/R137A, NR concentration 270 nM, RXRa partner concentration 90 nM)
Outline: as §1

[14] = test system: PPARg DBDmut IVT, anti-PPARg (DBD mutation: PPARg1 K132A/R137A, NR concentration 270 nM)
Outline: as §1

[15] = test system: PPARg homodimer (NR concentration 180 nM)
Outline: as §1

[16] = test system: PXR:RXRa (NR concentration 270 nM, RXRa partner concentration 90 nM)
Outline: as §1

[17] = test system: PXR homodimer (NR concentration 270 nM)
Outline: as §1

[18] = test system: RARa:RXR (NR concentration 270 nM, RXRa partner concentration 90 nM)
Outline: as §1

[19] = test system: RARa homodimer (NR concentration 270 nM)
Outline: as §1

[20] = test system: RARb:RXRa (NR concentration 270 nM, RXRa partner concentration 90 nM)
Outline: as §1

Sequence	PBM binding z-score [1]	PBM binding z-score [2]	PBM binding z-score [3]	PBM binding z-score [4]	PBM binding z-score [5]	PBM binding z-score [6]	PBM binding z-score [7]	PBM binding z-score [8]	PBM binding z-score [9]	PBM binding z-score [10]	PBM binding z-score [11]	PBM binding z-score [12]	PBM binding z-score [13]	PBM binding z-score [14]	PBM binding z-score [15]	PBM binding z-score [16]	PBM binding z-score [17]	PBM binding z-score [18]	PBM binding z-score [19]	PBM binding z-score [20]
CCAGACAGGTGAGAAAGTAACTCAGCCTCGATTA	-0.0524	0.0409	0.0347	0.0309	-0.167	0.206	0.1	-0.203	-0.427	-0.273	0.811	0.252	-0.222	-0.131	0.452	-0.35	0.307	0.117	0.86	0.141
GATACAGGGTCAGCTAGAGGCCAGAGTATGGAAA	4.81	2.75	-0.32	2.6	-0.659	4.53	3.81	3.35	0.742	2.06	1.03	2.29	0.139	0.0351	3.5	3.49	-0.262	4.85	0.574	4.22
CCTACTGGGCCAAAAAGGTCACTGATGCCGATAA	2.83	3.29	1.36	3.63	-0.14	4.64	3.78	4.35	1.79	3.78	3.78	4.39	-0.138	-0.0876	3.8	4.22	1.16	4.59	1.29	4.15
ATCTCTAGGTAAAAGGTCAGTGAATCCCGAGGAT	3.03	3.55	1.43	3.07	1.09	6.09	9.92	8.92	8.03	9.78	3.67	5.64	1.49	2.13	2.81	3.49	0.63	4.68	1.9	4.56
CCTTACGGGTCACTCCAGGTTAGAGCATCGGAGT	4.5	6.91	0.78	4.42	0.148	4.23	3.19	3.7	0.828	2.54	2.67	3.37	-0.182	-0.0184	1.58	4.28	0.36	3.52	0.0194	3.64
TCAGATAGGTGAAGGTAACTCAGGTACGCAGTCG	0.487	1.73	-0.148	0.791	-0.21	1.32	1.01	2.26	3.97	3.01	3.31	1.87	0.193	-0.0331	0.849	0.435	0.291	0.668	0.648	1.1
TCGAGTAGGTTAGTCGGGGCATGCAGCCAACATA	-0.0547	0.104	-0.427	0.0747	-0.894	0.523	0.2	0.809	0.702	0.884	2.41	2.26	0.028	-1.65	-0.293	-0.00662	-0.418	0.207	-0.677	0.512
CCTACTGGGCCAAAAAGGACATTGATGCCGATAA	-0.363	-0.495	-0.28	-0.539	-0.727	-0.00322	1.04	1.6	0.0632	1.17	3.5	2.63	-0.447	0.0111	0.363	-0.396	0.177	-0.191	0.526	0.68
CGTTCAAGGTCAGCAGGTCAGTGAAAGCGACGTG	6.5	4.34	0.93	3.38	0.134	5.37	5.07	5.47	1.95	4.09	3.85	4.34	0.78	0.144	2.98	4.06	1.14	5.42	1.55	5.54
CCTACTGGGCCAAGATCATTGATCAGTCAAAGCA	-0.667	-0.791	-0.405	-0.59	-1.07	0.131	0.378	0.483	-0.171	0.221	3.49	2.81	-0.235	-0.518	-0.385	-0.498	-0.795	-0.319	-0.424	-0.341
TCTGCTAGGTCAGTTAGTCAGCTAACGAGCTGCC	0.761	0.452	-0.662	0.131	-0.11	0.983	-0.0973	1.33	1.2	1.46	2.31	2.39	0.967	0.0395	-0.199	0.00438	-0.871	0.377	-0.653	2.89
TCTAGTTGGTCCAAGGTCACACACTCGAAATGCG	3.91	3.59	1.87	3.54	0.734	4.18	4.19	5.58	4.56	5.7	2.28	3.07	1.36	0.797	3.08	4.21	1.63	4.31	1.96	3.53
TGAAGGAGGTTATAAGATCAGGGAACGTTGCAAA	0.559	0.855	-0.0635	0.774	-0.481	2.16	0.845	1.42	0.992	1.16	-0.131	0.876	0.728	0.392	0.374	0.292	0.19	0.993	0.904	0.905
ATTATTAGTTGAGACGAGGGCAACCGATAGGTTG	1.13	0.675	1.08	0.406	0.941	0.603	0.713	0.504	0.68	0.781	0.469	1.43	1.76	1.3	1.77	1.72	1.69	1.4	2.49	1.48
